The source of these data is PubChem BioAssay.

Unmarked numbers belong to inactive results. How the calls were made is not given here.

In this test the target is Pantothenate synthetase (Mycobacterium tuberculosis (strain ATCC 25618 / H37Rv)) (UniProt P9WIL5). As to the kind of experiment: Recombinant Mtb pantothenate synthetase (PanC) inhibitors, coupled enzyme, confirmatory (AID 375).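 Further: 0% = full reaction with vehicle and 100% = no enzyme background.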 The note with it: coupled enzyme assay; at 10 µM, active compounds read high.
Pantothenate synthetase (Mycobacterium tuberculosis (strain ATCC 25618 / H37Rv)), sequence (P9WIL5 whole entry, looked up): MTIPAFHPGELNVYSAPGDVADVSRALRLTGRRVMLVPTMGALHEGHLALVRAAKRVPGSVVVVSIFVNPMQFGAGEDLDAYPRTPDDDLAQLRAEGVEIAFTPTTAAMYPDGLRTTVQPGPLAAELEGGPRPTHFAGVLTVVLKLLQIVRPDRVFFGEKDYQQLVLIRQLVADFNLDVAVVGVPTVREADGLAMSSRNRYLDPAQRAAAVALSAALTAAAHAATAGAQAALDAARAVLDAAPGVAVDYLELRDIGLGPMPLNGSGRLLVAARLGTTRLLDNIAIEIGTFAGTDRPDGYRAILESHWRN
By inhibition is commonly meant the share of the control response that was lost under treatment. With `COc1ccc(-n2ncc3c(NCCCN4CCOCC4)ncnc32)cc1`, the inhibition was 6%. As to `N#Cc1c(N2C(=O)C3C4C=CC(C4)C3C2=O)sc2c1CCC2` (stereo not given), the inhibition was 0%. The value for `COc1nc(OC)nc(N2CCC(NC(=O)C(Cc3ccc(C(C)C)cc3)NC(C)=O)CC2)n1` (stereo not given) was 5%; that for `Cc1ccc(-c2ccc(SCC(=O)Nc3nonc3C)nn2)cc1` was 3%; that for `CC(C)[N+]1(C)[C@@H]2CC[C@H]1CC(OC(=O)C(CO)c1ccccc1)C2` (stereo not given in full) was 0%. The value for `COc1ccccc1C(=O)OCn1nnc2ccccc2c1=O` was 0%. With `CCCC(=O)Nc1ccccc1-c1nnn(CC(=O)Nc2ccc(OCC)cc2)n1`, the inhibition was 0%. The value for `O=C1CSC(c2cn(-c3ccccc3)nc2-c2ccccc2)N1Cc1ccco1` (stereo not given) was 4%; that for `O=C(c1ccccc1-c1nc(-c2ccccc2)no1)N1CCCC1` was 0%; that for `c1cncc(-c2nnc(SCCSc3nnc(-c4cccnc4)o3)o2)c1` was 0%. The value for `Cc1cc(NC(=O)CCCC(=O)Nc2ccc(F)cc2)no1` was 4%; that for `COc1ccccc1OCCNC(=O)c1cccs1` was 0%; that for `O=c1n(CCCN2CCN(c3cccc(Cl)c3)CC2)nc2ccccn12` was 0%. Regarding `CCCC(=O)N(Cc1cc2ccccc2[nH]c1=O)c1ccccc1OC`, the inhibition is 2%. The value for `CCC(=O)c1ccc(OCC(=O)N2CCc3cc(OC)c(OC)cc3C2)cc1` was 0%. As for `CCOC(=O)N1CCC(NC(=O)Cc2ccc(-n3c(=O)[nH]c4ccccc4c3=O)cc2)CC1`, the inhibition was 3%.

As for `CN(CCCC(=O)Nc1ccncc1)S(=O)(=O)c1ccc(Cl)cc1`, the inhibition is 3%. The value for `CN1CCN(CCCNC(=O)Cn2ncc3c4ccccc4n(C)c3c2=O)CC1` was 0%; that for `Cc1nc(CNS(=O)(=O)c2ccc3c(c2)OCCO3)cs1` was 0%; that for `CC1CCc2nc(NC(=O)CN3CCN(Cc4ccc5c(c4)OCO5)CC3)sc2C1` (stereo not given) was 0%. The figure for `COc1cc(C(=O)OCc2cc3ccccc3[nH]c2=O)cc(OC)c1OC` is 4%; for `CC(=O)Nc1cccc(NC(=O)CSc2nn3c(=O)c(C)nnc3s2)c1` it is 2%; for `COCCN(CCOC)C(=O)CCn1c(=O)oc2ccccc21` it is 0%. The value for `Cc1c2c(nc3nc4ccccc4n13)CC(C)(C)CC2=O` was 8%; that for `N#CC1=C(N)OC2=C(C(=O)CCC2)C1CCc1ccccc1` (stereo not given) was 1%. In the case of `CCn1c(=N)n(CC(O)c2ccco2)c2ccccc21` (stereo not given), the inhibition was 0%. The figure for `CN(Cc1ccccc1)C(=O)c1ccc2c(c1)OCO2` is 0%. In the case of `CCN(C(=O)CCc1nc(-c2ccccc2F)no1)c1cc(OC)ccc1OC`, the inhibition is 0%. The value for `Cc1cc(-c2ccc(F)cc2)nc2cc(C(N)=O)nn12` was 0%. The value for `O=C(c1cccs1)N1CCc2ccccc21` was 0%. As to `Cc1ccc(NC(=O)COC(=O)c2ccn(C)n2)cc1`, the inhibition was 0%. Regarding `CC(C)(Oc1ccc(Cl)cc1)C(=O)NC1CCSC1=O` (stereo not given), the inhibition is 0%. The value for `COc1ccc(OC)c(S(=O)(=O)N2c3ccccc3CC2C)c1` (stereo not given) was 0%.

For `CCOC(=O)N1CCC(N(CCCOC)C(=O)Nc2ccc(CC)cc2)CC1`, the inhibition was 0%. The value for `COc1cc(OC)c(C2N(C)c3ccccc3N2C)cc1OC` was 0%. The figure for `CC1=C(C(N)=O)C(c2ccccn2)n2nc(-c3ccccc3Cl)nc2N1` (stereo not given) is 5%; for `O=C(Cn1nnc(-c2cc(Cl)ccc2-n2cnnn2)n1)N1CCCc2ccccc21` it is 0%.

Regarding `COC(=O)c1cc(=O)nc2sc(-c3cccs3)nn12`, the inhibition is 8%. The figure for `C/C(=N\O)c1ccc2c3c([nH]c2c1)CCCC3` is 2%; for `N#CC1=C(N)Oc2n[nH]c(-c3cccs3)c2C1c1cccs1` (stereo not given) it is 2%.
